Laboratory results from PubChem BioAssay (NCI).
Several values for one entry are separate records, joined by “and”; a condition that tells them apart may be missing. Identical values can stand only once. About 83,000 compounds went through this panel and 20% of them were active in at least one assay; those are over-represented in the sample as a whole.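 In brief: 96-well plates, 48 h treatment, single concentration, percent growth endpoint.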 Values without a mark were called inactive. Activity calls are given as the source filed them. The calls were made as follows: active = growth percent below 10; inactive = the rest.

Test system: MDA-MB-468 breast
Test: NCI-60 one-dose screen, 48 h (100 = growth as untreated, 0 = no growth, -100 = all killed)
Settings: 10 µM unless noted

**Q.** How did the growth turn out when CC[CH2][Sn]([Cl])([Cl])[CH2]CC was run?
**A.** 22.4%

**Q.** How did the growth turn out when N#CCC(=O)c1ccccc1 was run?
**A.** 6.35% (active)

**Q.** Which growth does the source give for COc1cccc2c1C(=O)c1c(O)c3c(c(O)c1C2=O)CC(O)(/C(C)=N/NC(=O)CCC(=O)N/N=C(\C)C1(O)Cc2c(O)c4c(c(O)c2C(OC2CC(N)C(O)C(C)O2)C1)C(=O)c1c(OC)cccc1C4=O)CC3OC1CC(N)C(O)C(C)O1 (stereo not given) here?
**A.** -35.7% [5 µM] (active)

**Q.** For CC1=C2C(=O)[C@](C)(CO)C=C2C(=O)[C@](C)(O)C12CC2, which growth is on record?
**A.** -69.8% (active)

**Q.** N#CC(NC(=O)CCl)=C(Cl)Cl was tested. Which growth did it give?
**A.** -48.2% (active)

**Q.** CCOP(=O)(OCC)/C(C#N)=C/c1ccc(Br)cc1 was tested. Which growth did it give?
**A.** 101%

**Q.** For CC(C)CCC1(CCCl)C(=O)NC(=O)NC1=O, which growth is on record?
**A.** 90.1%

**Q.** How did the growth turn out when CC1=C(CCCOC(=O)CN)C2=C(C)C3(CC3)[C@@](C)(O)C(=O)C2=C1 was run?
**A.** 20.2%

**Q.** N#C[Se]CCCNS(=O)(=O)C1CC2C=CC1C2 (stereo not given) was tested. Which growth did it give?
**A.** -30% (active)

**Q.** COc1cccc2c1c(C(=O)C(=O)Nc1cc(C)no1)cn2Cc1ccc(F)cc1 was tested. Which growth did it give?
**A.** 48.4%

**Q.** How did the growth turn out when CC1(C)N=C(N)N=C(N)N1c1ccc(CCCCc2ccc(Cl)cc2S(=O)(=O)F)c(Cl)c1 was run?
**A.** -22.1% (active)

**Q.** With N#C[Se]CCN1C(=O)C2C(C1=O)[C@H]1C=C[C@@H]2S1 (stereo not given in full) as the molecule, how does the growth read?
**A.** -19.7% (active)

**Q.** For O=C1c2ccccc2C(=O)C(Cl)C1Cl (stereo not given), which growth is on record?
**A.** -89.9% (active)

**Q.** How did the growth turn out when CC[C@H](C)[C@H](NC(=O)[C@H]1CCCCN1C)C(=O)N(C)[C@H](C[C@@H](OC(C)=O)c1cccc(C(=O)N[C@@H](Cc2ccccc2)C[C@H](C)C(=O)OC)n1)C(C)C was run?
**A.** 40.9%

**Q.** NC(=O)SCC(=O)Nc1ccc([As](=O)(O)O)cc1 was tested. Which growth did it give?
**A.** 87.2%

**Q.** How did the growth turn out when O=C(CBr)Nc1ccccc1 was run?
**A.** 108%

**Q.** CCOc1c(Cl)cc(CNC(C)C(O)c2ccccc2)cc1OC (stereo not given) was tested. Which growth did it give?
**A.** 32.5%

**Q.** Which growth does the source give for O=c1[nH]c(=O)[nH]c(=O)[nH]1 here?
**A.** 146%

**Q.** With CCC(CO)NC1CCCCC1 (stereo not given) as the molecule, how does the growth read?
**A.** 73.6%

**Q.** Which growth does the source give for C=C(C)[C@@]12OC3(/C=C/C=C/CCCCC)O[C@@H]1[C@@H]1[C@@H]4O[C@]4(CO)[C@@H](O)[C@]4(O)C(=O)C(C)=C[C@H]4[C@@]1(O3)[C@H](C)[C@H]2OC(=O)c1ccccc1 here?
**A.** 56.5%

**Q.** Which growth does the source give for Cc1cc2c(cc1-c1ccnc(/C=C/C(=O)O)c1)C(C)(C)CCC2(C)C here?
**A.** 97.1%

**Q.** With Nc1ccc(P(=O)(O)O)cc1 as the molecule, how does the growth read?
**A.** 104% and 92.6%

**Q.** With COc1cc([N+](=O)[O-])c2ncccc2c1[N+](=O)[O-] as the molecule, how does the growth read?
**A.** 0.105% (active)

**Q.** Cc1cc(CCl)c(C)cc1CCl was tested. Which growth did it give?
**A.** -59.9% (active)

**Q.** With CCC(C)(C)[C@H](NC(=O)[C@H]1CCCCN1C)C(=O)N(C)[C@H](C[C@@H](OC(C)=O)c1nc(C(=O)N[C@@H](Cc2ccccc2)C[C@H](C)C(=O)O)cs1)C(C)C as the molecule, how does the growth read?
**A.** 7.54% (active)

**Q.** With CCCC[C@H](NC(=O)[C@H]1CCCCN1C)C(=O)N(C)[C@H](C[C@@H](OC(C)=O)c1nc(C(=O)N[C@@H](Cc2ccccc2)C[C@H](C)C(=O)OCC)cs1)C(C)C as the molecule, how does the growth read?
**A.** 31.2%

**Q.** With O=C(O)CCCc1ccc(N(CCCl)CCCl)cc1 as the molecule, how does the growth read?
**A.** 77.7%

**Q.** O=C1c2ccccc2C(=O)N1N1CC1c1ccccc1 (stereo not given) was tested. Which growth did it give?
**A.** 104%

**Q.** Which growth does the source give for CC(=O)O[C@H](C[C@H](C(C)C)N(C)C(=O)[C@@H](NC(=O)[C@H]1CCCCN1C)C(C)C)c1cccc(C(=O)N[C@@H](Cc2ccccc2)C[C@H](C)C(=O)O)n1 here?
**A.** 20.9%

**Q.** How did the growth turn out when O=C1C(N2CC2)=C(N2CC2)C(=O)C(N2CC2)=C1N1CC1 was run?
**A.** 0.964% (active)
